TRHR agonist: activates the human TRH receptor; P34981; TRHR cells, calcium flux fluo-8, FDSS agonist mode; activation, % at 2 µM; 360,000 tested, 0.18% active; AID 493084
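TRHR-expressing cells, plated overnight in medium with 10% serum, were loaded with fluo-8 calcium dye at room temperature. After a 10 s baseline, library compound was pin-added and calcium release was recorded kinetically (ex 480/em 530) as agonist response.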
D1 potentiator: enhances dopamine response at the human D1 receptor; HEK293 TREx D1 cells, calcium flux, dopamine EC20 potentiation; potentiation, % at 10 µM; 360,000 tested, 0.036% active; AID 504651; in the data active means potentiation above about 30%
Target sequence (P21728 whole entry, looked up): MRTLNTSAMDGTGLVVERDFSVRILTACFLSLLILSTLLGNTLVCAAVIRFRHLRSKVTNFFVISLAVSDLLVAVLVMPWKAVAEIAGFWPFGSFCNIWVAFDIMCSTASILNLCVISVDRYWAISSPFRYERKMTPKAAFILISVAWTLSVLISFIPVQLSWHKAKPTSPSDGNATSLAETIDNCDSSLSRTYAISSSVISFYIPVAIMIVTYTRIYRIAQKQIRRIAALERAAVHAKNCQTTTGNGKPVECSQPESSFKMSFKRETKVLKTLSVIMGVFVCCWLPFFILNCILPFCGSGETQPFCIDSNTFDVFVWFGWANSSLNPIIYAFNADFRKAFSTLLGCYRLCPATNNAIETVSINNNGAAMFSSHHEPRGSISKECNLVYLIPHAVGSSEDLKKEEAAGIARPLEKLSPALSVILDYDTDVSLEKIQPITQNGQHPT
D1 ag: agonists of human D1 dopamine receptor; 360,000 tested, 1% active; AID 504660; activation, % at 2 µM; HEK293 T-REx D1 cells, calcium flux, agonist mode; P21728
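Tetracycline-induced HEK293 TREx D1 cells, force-coupled to calcium signalling, were dye-loaded with a no-wash calcium kit. Compound was pin-added after a 10 s baseline. Fluorescence was read kinetically at 1 cycle/s for 180 s, with calcium rises flagged as agonism.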
D1 antag: blocks dopamine activation of the human D1 receptor; P21728; HEK293 TREx D1 cells, calcium flux, dopamine EC80; hits give low values; activity change, negative = inhibition, % at 10 µM; 360,000 tested, 3.2% active; in the data active means activity change below about -30%
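After overnight tetracycline induction at 30 C, force-coupled D1 HEK293 cells took up a no-wash calcium dye at room temperature. Compounds were added and monitored 180 s, and the response to EC80 dopamine was then recorded.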
TRHR PAM: TRH receptor (human) allosteric enhancement. P34981. TRHR cells, fluo-8 calcium fluorescence, EC20 TRH enhancement. enhancement, % at 2 µM. 360,000 tested, 0.66% active; in the data active means enhancement above about 30%
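Enhancer read-out: after compound pinning and an initial kinetic agonist-mode read, an EC20 of TRH (10 nM final) was injected and fluo-8 calcium signal (Ex 480/Em 530) followed at 1 s/cycle for 100 cycles in TRHR-expressing cells.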
Of the large screens only hits and unclear results are named; the others gave an inactive call. An excerpt weighted towards active compounds, which were near 4.7% of everything screened. Unless noted, no stated cut-off is given here; in the data, active means activation above about 30%; inactive means the rest.

CCOc1ccccc1N(C)C(=O)c1cc(S(=O)(=O)NCc2ccc(C)cc2)ccc1F	none
O=C(Nc1nnc(-c2ccccc2)o1)Nc1ccc(F)cc1F	D1 antag -31
CCN(CC)S(=O)(=O)c1ccc2c(c1)N(CC(=O)NCCCN1CCN(c3cc(C)ccc3C)CC1)C(=O)CO2	none
CC(C)NS(=O)(=O)c1ccc2nc(NC(=O)c3cncc(Br)c3)sc2c1	D1 antag -52
COc1ccc(C(=O)Oc2ccc3ccc(=O)oc3c2)cc1OC	none
Cc1ccccc1NC(=O)c1ccc(N(Cc2ccccc2)S(C)(=O)=O)cc1	TRHR PAM 36
CC(=O)c1cccc(NC(=O)C(C)OC(=O)Cc2n[nH]c(=O)c3ccccc23)c1 (stereo not given)	D1 antag -33.8
O=C(Nc1ccc(Oc2cccnc2)cc1)C1CCN(Cc2ccccc2)CC1	none
Cc1ccccc1-c1nc(CN2CCC(C(=O)NCc3ccccc3Cl)CC2)c(C)o1	none
CCOC(=O)C1CCC(CN(Cc2cccc(Br)c2)S(=O)(=O)c2ccc(Cl)cc2)CC1 (stereo not given)	none
COC(=O)c1cc(CNC(=O)c2ccc(O)c(Cl)c2)ccc1OC	none
CCN(CC)C(=O)COc1ccc(N(C)S(=O)(=O)c2ccc(NC(C)=O)cc2)cc1	D1 antag -38
Cc1ccc(C(=O)c2sc(Nc3ccccc3)c(C#N)c2N)cc1	none
CC(NC(=S)Nc1cccc(C(F)(F)F)c1)C(C)(C)C (stereo not given)	D1 antag -35
CN(C)c1ccc(CNC(=O)c2cc3cc(S(=O)(=O)N4CCCCC4)ccc3n2C)cc1	none
COc1cccc(C(C(=O)NCc2ccco2)N(Cc2ccco2)C(=O)Cn2nnc3ccccc32)c1 (stereo not given)	D1 antag -33.4
O=C(CCCC(=O)c1ccc(F)cc1)c1ccc(F)cc1	none
COc1ccc(-c2[nH]c(-c3ccc(Cl)cc3)nc2SCC(=O)Nc2nccs2)cc1	D1 antag -32
COC(=O)c1cccc(NC(=O)Nc2ccc(Cl)cc2)c1	D1 antag -35
Cc1cccc(N2CCN(C(=O)c3ccccn3)CC2C)c1 (stereo not given)	none
CCC(C)(C(=O)NC1CCCC1)N(C(=O)c1cnccn1)c1ccccc1 (stereo not given)	D1 antag -45
Cc1cccc(NC(=O)Cn2nc(-c3ccccc3)c3cnc4ccccc4c32)c1	none
O=C(NCc1ccc2c(c1)OCO2)c1cc(COc2c(F)cccc2F)on1	none
N#Cc1nc(Nc2cc(F)cc(F)c2)c2ncn(CC(F)F)c2n1	none
COc1cc(C(=O)Nc2nnc(C3CC3)s2)ccc1OCc1c(C)noc1C	D1 antag -32
COc1ccc(CCN2C(=O)CSC2=Nc2ccc(C(C)C)cc2)cc1OC	D1 antag -43.4
c1ccc(-n2cnc3cc(NCc4ccncc4)ccc32)cc1	D1 antag -38.6
O=C(Nc1nc2ccccc2n1CCN1CCCC1)C1CCCCC1	D1 antag -30
C#CCOCCOCCOCCNc1nc(N2CCN(C(=O)CCCCCCCCCCNC(=O)[C@H]([C@@H](C)CC)n3cc(CCCCCN)nn3)CC2)nc(N2CCN(C(=O)CCCCCCCCCCNC(=O)[C@@H]([C@H](C)O)n3cc(C)nn3)CC2)n1	D1 potentiator 55.0, D1 ag 156.0
O=C(COC(=O)CNC(=O)c1ccccc1F)Nc1cccc(S(=O)(=O)N2CCCCCC2)c1	none
Cc1ccc(CC(=O)Nc2ccc([N+](=O)[O-])cc2C)cc1	D1 antag -41.5
O=C(CSC1=NC(=O)C(c2ccccc2)C(=O)N1)Nc1ccccc1Cl (stereo not given)	none
CC(C)(C)NC(=O)CN(Cc1ccc2c(c1)OCO2)C(=O)CCC(=O)Nc1nccs1	TRHR PAM 36
CS(=O)(=O)c1ccc2nc(NC(=O)c3ccc(Cl)cc3)sc2c1	none
CCC1(c2ccccc2)NC(=O)N(CC(=O)Nc2cc(Cl)ccc2N2CCN(C)CC2)C1=O (stereo not given)	D1 antag -38
CCN(Cc1ccccc1)Cc1c(O)ccc2oc(C)c(C(=O)Nc3ccccc3C)c12	none
CC(C)N1CCc2c(sc(NC(=O)c3cc4cc([N+](=O)[O-])ccc4s3)c2C(N)=O)C1	D1 ag 34.8
O=C(CN1CCN(Cc2ccccc2F)C1=O)NCCc1ccc(Cl)cc1	none (no result: D1 potentiator)
C/C(=N\Nc1nccnc1Cl)c1ccc([N+](=O)[O-])cc1	D1 antag -61
Cc1ccc(S(=O)(=O)NCC(=O)OCc2cc(=O)oc3cc(C)ccc23)cc1	none
Cc1nc(-c2ccccc2)sc1CCNS(=O)(=O)c1ccccc1	none
O=C(Cc1ccsc1)NNC(=O)c1ccc(F)cc1	none
O=C(Nc1ccc(Oc2cccnc2)cc1)C1CCCCN1Cc1ccc(CO)o1 (stereo not given)	none
O=C(NCCc1ccccc1)c1ccc(CSc2nc3ccncc3n2Cc2ccccc2)cc1	D1 antag -31
Cc1noc(C)c1S(=O)(=O)Nc1cccc(CO)c1	D1 antag -31
O=C(CSc1nnc(-c2ccncc2)n1-c1ccccc1)NCC1CCCO1 (stereo not given)	D1 antag -51
c1ccc(N2CCN(c3nc(NCc4ccco4)c4ccccc4n3)CC2)cc1	D1 antag -78
Cn1cc(CC(=O)NCCN2CCOCC2)c2ccccc21	D1 antag -32
Cc1ccc(S(=O)(=O)N2CCN(C)CC2)cc1-c1nnc2c3ccccc3c(C)nn12	D1 antag -33.5
c1coc(CNc2nc(N3CCCCC3)nc3ccccc23)c1	D1 antag -32
CCCOc1ccc(C(=O)Nc2ccc3oc(-c4ccc5ccccc5c4)nc3c2)cc1	none
COc1ccc(C)c2sc(N3CCCC3)nc12	D1 antag -36.9
O=C(COC(=O)CSc1ccc(F)cc1)NCCCc1ccccc1	none
NS(=O)(=O)c1ccc(NC(=O)C(Sc2ccccc2)c2ccccc2)cc1 (stereo not given)	D1 antag -33
CCc1cccc(C)c1NC(=O)CSc1nc(C)cc(C)c1C(=O)Nc1ccccc1	none
O=C(N/N=C/c1ccc(O)cc1)c1ccc(COc2cc(Cl)ccc2Cl)o1	D1 ag 43
COc1ccc(N2CCN(C(=O)c3ccccc3Br)CC2)c([N+](=O)[O-])c1	D1 ag 38, D1 antag -49
CCN1CCN(CCNC(=O)c2ccc(/C=C3/Sc4ccccc4N(Cc4ccccc4C)C3=O)cc2)CC1	D1 ag 40
Cn1c(C(=O)NCc2cccc(F)c2)cc2cc(S(=O)(=O)N3CCCCC3)ccc21	D1 antag -54
S=C(NCC1CCCO1)Nc1ccc(Nc2ccccc2)cc1 (stereo not given)	D1 antag -34
CCOc1ccc(N(CC)S(=O)(=O)N2CCCC(C(=O)NCc3ccccc3Cl)C2)cc1 (stereo not given)	none
Cc1ccc(C)c(NC(=O)COC(=O)c2cccc(S(=O)(=O)N3CCCCC3)c2)c1	none
O=C(Nc1cccnc1)c1ccc(Oc2ccccc2)cc1	TRHR PAM 34

Screens deposited in PubChem by National Center for Advancing Translational Sciences (NCATS).
